Assay results taken from the supplement of paper PMC10849652.
Targets with a hit are over-represented here; the source holds about 8,800 in all. About 0.5% of all pairs of compound and target were hits.

Legend:
Experiment in all cases: log2 fold change, soluble protein after heating vs DMSO (PISA); higher = thermal stabilisation; K562 lysate, 10 uM; active = over 0.2 and 3.5 SD of the protein, either way, in both replicates (recomputed)
[1] = compound: CCCS(=O)(=O)Nc1ccc(F)c(C(=O)c2c[nH]c3ncc(-c4ccc(Cl)cc4)cc23)c1F [vemurafenib]
How it was run: (§1)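 Values give the log-two fold change in thermal stability against solvent controls, from duplicates. Crude K562 extract at 1 mg/mL protein, made by dounce homogenisation in PBS pH 7.4 with 1 mM MgCl2, was treated with 10 μM compound for 30 min. After 3 min heating across 48°C-58°C, aliquots were pooled, adjusted to 0.5% NP-40 at 4°C and centrifuged at 21,000xg for 90 min. The supernatant was measured by TMTpro 16plex LC-MS/MS with channel sums equalised.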

[2] = compound: CCCS(=O)(=O)Nc1ccc(F)c(C(=O)c2c[nH]c3ncc(Cl)cc23)c1F
How it was run: as §1

[3] = compound: CCN(CCCOc1ccc2c(Nc3cc(CC(=O)Nc4cccc(F)c4)[nH]n3)ncnc2c1)CCOP(=O)(O)O [barasertib]
How it was run: as §1

[4] = compound: CC[C@@H]1C(=O)N(C)c2cnc(Nc3ccc(C(=O)NC4CCN(C)CC4)cc3OC)nc2N1C1CCCC1
How it was run: as §1

[5] = compound: CC[C@@H]1C(=O)N(C)c2cnc(Nc3ccc(C(=O)N[C@H]4CC[C@H](N5CCN(CC6CC6)CC5)CC4)cc3OC)nc2N1C(C)C [volasertib]
How it was run: as §1

[6] = compound: CCn1c(C(=O)N(C2CC2)C2CC2)cc2c3c(ncn3C)c(Nc3cc(C)n(C)n3)nc21
How it was run: as §1

[7] = compound: CCn1cc(-c2ccnc3[nH]c(-c4cccc(CN(C)C)c4)cc23)c(-c2ccc(NC(=O)N(C)C)cc2)n1
How it was run: as §1

[8] = compound: CN1CCC(CNc2ccc3ncc(-c4cccc(OC(F)(F)F)c4)n3n2)CC1
How it was run: as §1

[9] = compound: CN1CCN(CCOc2cc(OC3CCOCC3)c3c(Nc4c(Cl)ccc5c4OCO5)ncnc3c2)CC1 [saracatinib]
How it was run: as §1

[10] = compound: CN1CCN(c2nc(C3=C(c4c[nH]c5ccccc45)C(=O)NC3=O)c3ccccc3n2)CC1 [sotrastaurin]
How it was run: as §1

Measured: log2 fold change

NFAT5 isoform 5 (UniProt O94916)
Chain of UniProt O94916 (O94916 whole entry, looked up): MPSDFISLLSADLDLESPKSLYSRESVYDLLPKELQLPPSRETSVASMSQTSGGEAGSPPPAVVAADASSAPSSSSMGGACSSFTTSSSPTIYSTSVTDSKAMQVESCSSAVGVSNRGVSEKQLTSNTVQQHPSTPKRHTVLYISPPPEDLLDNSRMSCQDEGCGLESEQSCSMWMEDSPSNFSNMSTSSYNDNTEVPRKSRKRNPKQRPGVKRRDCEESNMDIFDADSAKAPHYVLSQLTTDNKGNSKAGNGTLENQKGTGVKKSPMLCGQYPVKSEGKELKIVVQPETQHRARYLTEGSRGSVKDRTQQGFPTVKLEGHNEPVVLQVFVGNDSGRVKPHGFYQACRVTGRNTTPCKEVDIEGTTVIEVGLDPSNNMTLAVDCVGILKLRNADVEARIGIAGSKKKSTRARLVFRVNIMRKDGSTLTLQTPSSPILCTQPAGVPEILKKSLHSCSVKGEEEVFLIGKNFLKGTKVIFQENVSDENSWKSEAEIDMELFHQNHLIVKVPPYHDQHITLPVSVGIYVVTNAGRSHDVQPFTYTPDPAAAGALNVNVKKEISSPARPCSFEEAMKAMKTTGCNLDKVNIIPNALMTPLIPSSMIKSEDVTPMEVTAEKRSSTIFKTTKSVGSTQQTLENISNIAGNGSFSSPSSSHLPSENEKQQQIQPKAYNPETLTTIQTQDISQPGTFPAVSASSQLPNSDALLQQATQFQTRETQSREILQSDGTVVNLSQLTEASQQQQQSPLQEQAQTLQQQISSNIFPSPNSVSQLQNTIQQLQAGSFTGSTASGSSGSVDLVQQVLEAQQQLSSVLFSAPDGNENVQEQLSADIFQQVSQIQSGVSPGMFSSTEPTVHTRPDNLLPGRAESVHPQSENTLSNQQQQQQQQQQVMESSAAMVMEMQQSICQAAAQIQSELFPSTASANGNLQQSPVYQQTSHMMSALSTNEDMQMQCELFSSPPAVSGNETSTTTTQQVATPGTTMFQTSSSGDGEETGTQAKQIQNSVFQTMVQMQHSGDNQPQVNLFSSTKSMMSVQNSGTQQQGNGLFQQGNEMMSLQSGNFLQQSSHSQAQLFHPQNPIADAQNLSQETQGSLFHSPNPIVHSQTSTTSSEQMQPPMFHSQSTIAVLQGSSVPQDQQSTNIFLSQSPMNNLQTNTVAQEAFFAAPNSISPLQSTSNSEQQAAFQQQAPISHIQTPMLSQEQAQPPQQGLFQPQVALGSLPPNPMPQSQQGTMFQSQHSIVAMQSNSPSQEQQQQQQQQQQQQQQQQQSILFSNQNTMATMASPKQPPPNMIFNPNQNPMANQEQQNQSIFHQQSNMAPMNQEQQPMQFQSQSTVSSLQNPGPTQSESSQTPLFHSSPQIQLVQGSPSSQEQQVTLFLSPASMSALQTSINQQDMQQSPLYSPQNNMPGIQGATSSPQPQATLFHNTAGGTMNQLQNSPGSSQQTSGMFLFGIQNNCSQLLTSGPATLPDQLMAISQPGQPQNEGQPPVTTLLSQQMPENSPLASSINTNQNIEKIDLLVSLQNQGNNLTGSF
inactive: [1] 0.019 | [2] -0.007 | [3] -0.041 | [4] 0.043 | [5] -0.016 | [6] 0.042 | [7] -0.003 | [8] 0.044 | [9] 0.038 | [10] 0.044

NFKBIB (UniProt Q15653)
active: [7] -0.535
inactive: [1] -0.058 | [2] 0.041 | [3] -0.059 | [4] 0.099 | [5] 0.068 | [6] -0.054 | [8] 0.096 | [9] -0.013 | [10] -0.002

NEK7 (UniProt Q8TDX7)
Chain of UniProt Q8TDX7 (Q8TDX7 whole entry, looked up): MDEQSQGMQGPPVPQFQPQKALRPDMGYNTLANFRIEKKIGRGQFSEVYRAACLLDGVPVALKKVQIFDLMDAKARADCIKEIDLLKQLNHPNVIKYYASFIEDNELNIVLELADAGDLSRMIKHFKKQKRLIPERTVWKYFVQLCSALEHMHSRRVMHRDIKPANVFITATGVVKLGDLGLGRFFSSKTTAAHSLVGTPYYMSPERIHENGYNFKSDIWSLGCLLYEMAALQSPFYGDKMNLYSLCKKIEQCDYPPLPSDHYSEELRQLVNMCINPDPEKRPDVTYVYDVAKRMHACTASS
inactive: [1] 0.086 | [2] 0.024 | [3] 0.002 | [4] -0.006 | [5] -0.091 | [6] -0.025 | [7] -0.13 | [8] 0.041 | [9] 0.013 | [10] 0.04

NUF2 (UniProt Q9BZD4)
inactive: [1] -0.01 | [2] 0.016 | [3] 0.048 | [4] -0.126 | [5] -0.029 | [6] 0.016 | [7] -0.069 | [8] -0.101 | [9] 0.032 | [10] 0.03

NBEAL2 (UniProt Q6ZNJ1)
inactive: [1] -0.047 | [2] 0.021 | [3] 0.045 | [4] -0.053 | [5] -0.128 | [6] 0.01 | [7] 0.013 | [8] -0.037 | [9] 0.013 | [10] 0

PAXBP1 (UniProt Q9Y5B6)
inactive: [1] 0.072 | [2] 0.006 | [3] 0.07 | [4] -0.008 | [5] -0.058 | [6] 0.042 | [7] 0.043 | [8] 0.004 | [9] 0.02 | [10] 0.025

MSH2 (UniProt P43246)
inactive: [1] -0.014 | [2] 0.001 | [3] 0.007 | [4] -0.033 | [5] -0.068 | [6] 0.038 | [7] 0.003 | [8] -0.055 | [9] 0 | [10] 0.032

NELFA (UniProt Q9H3P2)
Chain of UniProt Q9H3P2 (Q9H3P2 whole entry, looked up): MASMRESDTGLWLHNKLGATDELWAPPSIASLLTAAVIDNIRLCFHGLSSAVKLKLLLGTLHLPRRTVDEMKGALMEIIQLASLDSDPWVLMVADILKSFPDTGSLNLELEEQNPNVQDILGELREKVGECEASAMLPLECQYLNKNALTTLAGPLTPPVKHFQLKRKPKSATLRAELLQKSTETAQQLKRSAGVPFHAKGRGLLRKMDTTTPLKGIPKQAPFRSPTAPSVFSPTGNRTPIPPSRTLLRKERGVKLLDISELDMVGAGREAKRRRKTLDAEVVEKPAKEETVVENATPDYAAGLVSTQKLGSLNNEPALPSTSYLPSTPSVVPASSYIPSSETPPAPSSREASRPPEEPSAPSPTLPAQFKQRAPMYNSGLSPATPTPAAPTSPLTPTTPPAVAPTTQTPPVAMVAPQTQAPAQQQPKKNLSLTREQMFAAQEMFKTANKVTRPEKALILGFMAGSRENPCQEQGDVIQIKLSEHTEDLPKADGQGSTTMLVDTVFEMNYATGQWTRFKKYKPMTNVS
inactive: [1] 0.015 | [2] 0.02 | [3] -0.005 | [4] -0.016 | [5] -0.083 | [6] 0.007 | [7] 0.037 | [8] -0.037 | [9] -0.013 | [10] 0.029

NDUFA4 (UniProt O00483)
Chain of UniProt O00483 (O00483 whole entry, looked up): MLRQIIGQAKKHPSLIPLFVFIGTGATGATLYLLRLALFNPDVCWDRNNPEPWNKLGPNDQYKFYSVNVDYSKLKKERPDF
inactive: [1] -0.009 | [2] 0.245 | [3] 0.058 | [4] 0.011 | [5] 0.122 | [6] 0.085 | [7] 0.067 | [8] -0.134 | [9] 0.018 | [10] -0.063

MRPL51 (UniProt Q4U2R6)
inactive: [1] 0.032 | [2] 0.028 | [3] 0 | [4] -0.044 | [5] 0.022 | [6] 0.038 | [7] -0.309 | [8] 0.16 | [9] 0.02 | [10] 0.008

NOC2L (UniProt Q9Y3T9)
inactive: [1] 0.04 | [2] 0.021 | [3] 0.028 | [4] -0.029 | [5] -0.035 | [6] 0.006 | [7] -0.079 | [8] -0.016 | [9] -0.078 | [10] 0.05

MT-CYB (UniProt P00156)
Chain of UniProt P00156 (P00156 whole entry, looked up): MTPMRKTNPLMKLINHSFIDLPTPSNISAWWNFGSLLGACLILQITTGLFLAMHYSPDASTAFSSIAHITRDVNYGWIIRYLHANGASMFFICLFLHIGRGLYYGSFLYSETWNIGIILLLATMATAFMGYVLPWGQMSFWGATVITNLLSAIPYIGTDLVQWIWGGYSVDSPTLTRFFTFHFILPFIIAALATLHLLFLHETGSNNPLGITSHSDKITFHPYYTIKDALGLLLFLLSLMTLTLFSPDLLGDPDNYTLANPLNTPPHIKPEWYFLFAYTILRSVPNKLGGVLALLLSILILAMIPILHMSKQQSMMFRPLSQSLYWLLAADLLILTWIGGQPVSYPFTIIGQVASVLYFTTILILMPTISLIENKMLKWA
active: [7] -0.993 | [8] 0.521
inactive: [1] 0.004 | [2] -0.03 | [3] -0.054 | [4] 0 | [5] 0.056 | [6] -0.097 | [9] 0.047 | [10] 0.027

NCAPG2 (UniProt Q86XI2)
Chain of UniProt Q86XI2 (Q86XI2 whole entry, looked up): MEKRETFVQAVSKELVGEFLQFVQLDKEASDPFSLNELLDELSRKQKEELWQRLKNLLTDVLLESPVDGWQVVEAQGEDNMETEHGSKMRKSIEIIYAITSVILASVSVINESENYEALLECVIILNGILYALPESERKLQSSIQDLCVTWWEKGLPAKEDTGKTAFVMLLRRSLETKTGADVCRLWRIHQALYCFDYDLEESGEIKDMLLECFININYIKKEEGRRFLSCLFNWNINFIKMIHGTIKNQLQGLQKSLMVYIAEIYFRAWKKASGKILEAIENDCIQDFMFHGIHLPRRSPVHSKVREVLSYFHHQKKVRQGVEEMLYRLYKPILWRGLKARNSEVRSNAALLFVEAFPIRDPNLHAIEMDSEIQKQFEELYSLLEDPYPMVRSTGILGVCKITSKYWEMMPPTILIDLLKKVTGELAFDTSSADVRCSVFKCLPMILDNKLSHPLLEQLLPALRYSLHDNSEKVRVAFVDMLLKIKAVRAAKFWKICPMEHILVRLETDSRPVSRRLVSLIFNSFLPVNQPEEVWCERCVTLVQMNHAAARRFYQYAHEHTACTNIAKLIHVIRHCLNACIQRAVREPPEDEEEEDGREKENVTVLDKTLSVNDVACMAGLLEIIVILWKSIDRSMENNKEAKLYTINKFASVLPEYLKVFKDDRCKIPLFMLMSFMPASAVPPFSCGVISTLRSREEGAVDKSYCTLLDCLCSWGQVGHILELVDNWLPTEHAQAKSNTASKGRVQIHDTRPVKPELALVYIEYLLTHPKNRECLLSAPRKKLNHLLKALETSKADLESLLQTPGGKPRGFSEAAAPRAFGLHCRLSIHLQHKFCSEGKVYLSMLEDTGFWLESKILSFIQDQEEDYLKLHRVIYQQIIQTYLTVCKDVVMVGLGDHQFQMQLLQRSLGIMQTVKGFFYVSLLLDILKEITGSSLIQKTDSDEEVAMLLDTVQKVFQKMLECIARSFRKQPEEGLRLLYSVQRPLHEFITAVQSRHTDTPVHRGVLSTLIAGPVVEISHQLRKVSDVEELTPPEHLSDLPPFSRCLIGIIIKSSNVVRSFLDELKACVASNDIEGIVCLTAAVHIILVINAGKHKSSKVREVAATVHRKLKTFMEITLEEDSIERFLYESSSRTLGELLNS
inactive: [1] 0.015 | [2] 0.044 | [3] 0.016 | [4] -0.055 | [5] -0.006 | [6] 0.025 | [7] -0.139 | [8] 0.074 | [9] 0.027 | [10] 0.027

OSBP2 (UniProt Q969R2)
Chain of UniProt Q969R2 (Q969R2 whole entry, looked up): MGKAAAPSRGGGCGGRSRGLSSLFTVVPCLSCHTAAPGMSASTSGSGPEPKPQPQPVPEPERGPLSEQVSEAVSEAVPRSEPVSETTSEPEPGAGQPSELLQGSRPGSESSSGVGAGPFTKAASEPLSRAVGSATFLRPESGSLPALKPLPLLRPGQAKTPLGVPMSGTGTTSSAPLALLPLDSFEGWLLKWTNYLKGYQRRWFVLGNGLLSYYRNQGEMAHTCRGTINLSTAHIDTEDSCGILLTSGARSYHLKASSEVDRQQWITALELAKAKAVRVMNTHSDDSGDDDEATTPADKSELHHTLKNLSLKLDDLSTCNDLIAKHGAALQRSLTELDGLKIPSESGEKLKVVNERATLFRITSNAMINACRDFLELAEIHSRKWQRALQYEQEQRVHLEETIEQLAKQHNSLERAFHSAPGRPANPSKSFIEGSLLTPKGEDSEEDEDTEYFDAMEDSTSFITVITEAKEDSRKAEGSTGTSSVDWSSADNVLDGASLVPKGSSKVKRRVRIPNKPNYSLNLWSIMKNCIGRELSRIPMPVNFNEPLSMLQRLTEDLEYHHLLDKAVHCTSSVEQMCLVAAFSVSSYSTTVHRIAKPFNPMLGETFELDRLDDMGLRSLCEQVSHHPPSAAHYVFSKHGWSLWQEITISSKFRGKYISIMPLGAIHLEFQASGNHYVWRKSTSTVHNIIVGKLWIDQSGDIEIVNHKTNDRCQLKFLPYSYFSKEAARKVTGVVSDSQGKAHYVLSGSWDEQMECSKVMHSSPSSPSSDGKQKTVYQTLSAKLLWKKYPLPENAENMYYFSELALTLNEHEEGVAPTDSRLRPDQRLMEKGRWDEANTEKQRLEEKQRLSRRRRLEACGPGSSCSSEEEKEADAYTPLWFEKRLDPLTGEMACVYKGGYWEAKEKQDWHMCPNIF
inactive: [1] -0.056 | [2] -0.014 | [3] -0.055 | [4] 0.062 | [5] -0.077 | [6] -0.001 | [8] 0.279 | [9] 0.068 | [10] 0.104
active: [7] -0.881
